Data on 20 compounds can be found in PubChem BioAssay (NCATS).

For test [1], the target named is T1, Hexokinase-4 (Homo sapiens) + Glucokinase regulatory protein (Homo sapiens) (UniProt P35557+Q14397). The test can be described thus: qHTS assay for inhibitors of recombinant human GCK-GKRP interaction: HTRF assay (AID 743207).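 Note: 0% = DMSO with GCK present and -100% = DMSO wells lacking GCK.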 An outline of the steps:
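5 nM GST-GCK + 5 nM FLAG-GKRP + 2 uM S6P, pH 7.1 buffer (25 mM Hepes, 2 mM MgCl2, 25 mM KCl, 1 mM DTT, Tween/BSA); pin-transferred cpd; anti-FLAG XL665/anti-GST K; 60 min RT; HTRF.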
On the technique in general: In qHTS, concentration-response curves come from the screen itself.

The nature of test [2]: qHTS assay for measurement of the activity of small molecule inhibitors on Zika virus induced Caspase-3 activity in human iPSC derived neural progenitor cells (hNPCs) (AID 1224857). Note: % of control where 0% means no effect; nearly all actives have a fitted effect of over 65% in size. An outline of the steps: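 After overnight (16–20 h) culture at 350 cells/well, hNPCs get compound, then ZIKV 2 FFU/cell one hour later. Six hours on, Caspase-Glo 3/7 is added and luminescence measured.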

A short description of test [3]: qHTS assay for measurement of the activity of small molecule inhibitors on Zika virus induced Caspase-3 activity in human astrocytoma cells (AID 1224859).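 Note: plate controls were ZIKV-infected untreated cells for no effect and uninfected cells for full effect.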 An outline of the steps: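 Inhibition of Zika-induced caspase-3/7 activity: SNB-19 cells, 1 h compound pretreatment, ZIKV 2 FFU/cell for 6 h at 37 C, Caspase-Glo luminescence read-out.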
Test [4] is described as follows: Natriuretic polypeptide receptor (hNpr1) antagonism - Pilot counterscreen GloSensor control cell line (AID 1347045; calls by dose curve; note: % is set by controls: 0 for no effect and ±100 for the full control effect). The procedure, abridged:
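The SNP-driven cGMP luminescence signal (50 uM, 20 min, room temperature) was measured in GloSensor HEK293 control cells. Compounds were tested as a LOPAC titration series and preincubated for 30-50 min.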
Background: The purpose of a counterscreen is to sort out artefacts and off-target activity.

In test [5] the target is Atrial natriuretic peptide receptor 1 (Homo sapiens) (UniProt P16066). The test can be described thus: Natriuretic polypeptide receptor (hNpr1) antagonism - Pilot screen (AID 1347049; calls by dose curve;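 note: agonist-evoked cGMP luminescence read 20 min after hNppA addition; % is set by controls: 0 for no effect and ±100 for the full control effect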). The procedure, abridged: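 cGMP-sensor HEK293/hNpr1 cells, 1500/well, plated overnight at 37C. 2% GloSensor reagent, 2 h RT. Compound (23 nL pin transfer) 30 min RT, baseline luminescence pre-read. 0.1 nM hNppA, 20 min RT, post-read.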

Test [6] deals with Atrial natriuretic peptide receptor 2 (Homo sapiens) (UniProt P20594). The test can be described thus: Natriuretic polypeptide receptor (hNpr2) antagonism - Pilot subtype selectivity assay (AID 1347050; calls by dose curve; note: % is set by controls: 0 for no effect and ±100 for the full control effect). An outline of the steps: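 Luminescence from a genetically encoded cGMP luciferase biosensor in hNpr2-expressing HEK293 cells is read before and 20 min after adding 1 nM hNppC. Test compounds, in interplate 1:5 titrations, are added 30-50 min ahead of the agonist.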

Test [7] is described as follows: NS1 protein of Zika virus - qHTS assay to identify small molecule inhibitors in human HEK 293 cells (AID 1347053).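 Note: plate controls were infected untreated cells for no effect and uninfected cells for full effect; nearly all actives have a fitted effect of over 55% in size.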 An outline of the steps:
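TR-FRET signal from two anti-ZIKV NS1 antibodies quantified NS1 in HEK 293 cells 24 h after MR766 infection at MOI = 0.5; compounds were added 1 h before virus. Uninfected cells and infected cells defined the NS1 normalization range.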

Test [8] in a line: qHTS Assay for Identifying Gametocytocidal Compounds (AID 743244).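 For max response: % is set by controls: 0 for no effect and ±100 for the full control effect; actives lower the fluorescent signal which means gametocytes are killed.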 Note: potency is the fitted concentration of half-maximal effect. The following applies: P. falciparum 3D7 stage III-V gametocytes, alamarBlue, 72 h; max response: stronger effect = lower value. An outline of the steps:
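Using 20,000 stage III–V 3D7 gametocytes per well, compounds were incubated 72 h under 37 °C/5% CO2. Viability was then assessed by 24 h alamarBlue reduction, measured fluorometrically at 525/598 nm.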

Test [9] deals with T1, Hexokinase-4 (Homo sapiens) + Glucokinase regulatory protein (Homo sapiens). The test can be described thus: qHTS assay for inhibitors of recombinant human GCK-GKRP interaction: ADP-Glo assay (AID 743206).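 Note: plate controls were DMSO plus enzyme for no effect and no enzyme for full effect.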 An outline of the steps:
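Pin-transferred compounds meet a 15 nM GST-GCK/15 nM FLAG-GKRP/2 uM S6P mix (dispense concentrations). ATP is then added to 0.4 mM final with 5 mM glucose, and the reaction runs 60 min at room temperature. ADP is quantified luminescently.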

A short description of test [10]: qHTS profiling for inhibitors of Plasmodium falciparum (3D7) proliferation (AID 743322).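 Note: infected erythrocytes exposed to compound for 72 h before lysis; 100% = DMSO vehicle wells and 0% = 0.29 µM artemisinin.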 The following applies: P. falciparum 3D7 proliferation; at 28.7 µM (top of the series). The procedure, abridged:
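Parasite DNA was quantified by SYBR Green I fluorescence (ex 485, em 535 nm) after overnight lysis in saponin/Triton buffer at room temperature. Cultures at 0.3% parasitemia and 2.5% hematocrit were first exposed to compound for 72 h at 37 C; signals were normalised to artemisinin (0.29 uM) and vehicle wells.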

The nature of test [11]: qHTS profiling for inhibitors of Plasmodium falciparum (DD2) proliferation (AID 743323; call rule not given here). The following applies: lower = more inhibition; at 28.7 µM (top of the series). The procedure, abridged: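 1536-well qHTS; infected RBCs 0.3% parasitemia/2.5% Hct final; cpd 72 h 37 C 5% CO2; lysis buffer + SYBR Green I, o/n RT dark; FI 485/535; norm. to 0.29 uM artemisinin and DMSO, plate-stack corrected.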

Test [12] is described as follows: qHTS profiling for inhibitors of Plasmodium falciparum (HB3) proliferation (AID 743324).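 Note: 100% = DMSO vehicle wells and 0% = artemisinin-treated control wells.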 The following applies: Plasmodium falciparum HB3 blood-stage proliferation; at 28.7 µM (top of the series). The procedure, abridged:
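SYBR Green fluorescence (485 ex/535 em) of lysed cultures, incubated overnight at room temperature in the dark, quantifies parasite DNA. Infected erythrocytes at 0.3% parasitemia and 2.5% hematocrit were exposed 72 h; values normalized to DMSO and 0.29 uM artemisinin controls.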

Test [13] in a line: qHTS assay for cell viability of HEK293 cells (AID 743288). Note: % is set by controls: 0 for no effect and ±100 for the full control effect; nearly all actives have a fitted effect of over 50% in size. The following applies: ATP luminescence (CellTiter-Glo), 18 h; max response: stronger effect = lower value. The procedure, abridged:
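Viable-cell counts were inferred from luciferase-based ATP content in HEK293 cells seeded at 2,000/well, pre-incubated ≥5 h, then dosed with DMSO-solubilised compounds for 18 h at 37 C.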

A short description of test [14]: qHTS assay for cell viability of the p53RE-bla HCT-116 cell line (AID 743292). Note: nearly all actives have a fitted effect of over 55% in size. Note: potency is the fitted concentration of half-maximal effect. An outline of the steps:
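ATP-based luminescent viability (CellTiter-Glo, 30 min RT) after 16 h compound treatment at 37 C of p53RE-bla HCT-116 cells, seeded at 4,000 cells/well and rested 5 h before dosing.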

Results filed as inconclusive are left out. Active and inactive are the calls of the source. Unless noted, calls come from the whole dose curve; as a rule, active = well fitted curve in the direction sought with a large enough effect; inconclusive = small, poorly fitted or top-dose-only effect, or another doubt; inactive = no such curve, though single readings can be large; an effect the other way counts as inactive or inconclusive.

Sequence of Atrial natriuretic peptide receptor 1 (Homo sapiens) (P16066 whole entry, looked up): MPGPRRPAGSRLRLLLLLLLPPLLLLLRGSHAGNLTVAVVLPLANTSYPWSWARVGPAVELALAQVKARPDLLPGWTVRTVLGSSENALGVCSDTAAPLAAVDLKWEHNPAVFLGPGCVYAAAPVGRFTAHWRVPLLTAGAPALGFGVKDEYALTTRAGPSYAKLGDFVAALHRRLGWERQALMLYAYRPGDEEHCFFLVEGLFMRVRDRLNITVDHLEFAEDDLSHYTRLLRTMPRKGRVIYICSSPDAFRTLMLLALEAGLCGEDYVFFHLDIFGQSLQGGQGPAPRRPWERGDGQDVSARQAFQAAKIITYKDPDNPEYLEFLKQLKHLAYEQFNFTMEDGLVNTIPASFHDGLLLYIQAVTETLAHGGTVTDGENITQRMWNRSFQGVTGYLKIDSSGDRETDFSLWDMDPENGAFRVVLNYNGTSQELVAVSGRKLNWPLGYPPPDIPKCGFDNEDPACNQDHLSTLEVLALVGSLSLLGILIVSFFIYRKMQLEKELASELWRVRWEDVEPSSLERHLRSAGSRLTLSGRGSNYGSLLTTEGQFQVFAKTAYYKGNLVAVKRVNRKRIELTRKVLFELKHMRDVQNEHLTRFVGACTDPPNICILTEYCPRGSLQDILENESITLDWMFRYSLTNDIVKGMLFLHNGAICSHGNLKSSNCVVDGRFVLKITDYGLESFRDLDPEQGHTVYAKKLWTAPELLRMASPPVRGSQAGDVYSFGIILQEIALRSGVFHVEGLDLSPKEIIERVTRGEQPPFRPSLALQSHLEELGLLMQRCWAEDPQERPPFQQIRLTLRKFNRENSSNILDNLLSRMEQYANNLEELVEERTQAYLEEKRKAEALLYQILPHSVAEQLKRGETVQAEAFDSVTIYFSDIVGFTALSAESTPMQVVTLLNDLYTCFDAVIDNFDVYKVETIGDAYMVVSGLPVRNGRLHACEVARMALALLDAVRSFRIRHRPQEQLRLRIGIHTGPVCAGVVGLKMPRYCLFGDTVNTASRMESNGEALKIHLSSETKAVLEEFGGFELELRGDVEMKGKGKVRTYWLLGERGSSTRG
Sequence of Atrial natriuretic peptide receptor 2 (Homo sapiens) (P20594 whole entry, looked up): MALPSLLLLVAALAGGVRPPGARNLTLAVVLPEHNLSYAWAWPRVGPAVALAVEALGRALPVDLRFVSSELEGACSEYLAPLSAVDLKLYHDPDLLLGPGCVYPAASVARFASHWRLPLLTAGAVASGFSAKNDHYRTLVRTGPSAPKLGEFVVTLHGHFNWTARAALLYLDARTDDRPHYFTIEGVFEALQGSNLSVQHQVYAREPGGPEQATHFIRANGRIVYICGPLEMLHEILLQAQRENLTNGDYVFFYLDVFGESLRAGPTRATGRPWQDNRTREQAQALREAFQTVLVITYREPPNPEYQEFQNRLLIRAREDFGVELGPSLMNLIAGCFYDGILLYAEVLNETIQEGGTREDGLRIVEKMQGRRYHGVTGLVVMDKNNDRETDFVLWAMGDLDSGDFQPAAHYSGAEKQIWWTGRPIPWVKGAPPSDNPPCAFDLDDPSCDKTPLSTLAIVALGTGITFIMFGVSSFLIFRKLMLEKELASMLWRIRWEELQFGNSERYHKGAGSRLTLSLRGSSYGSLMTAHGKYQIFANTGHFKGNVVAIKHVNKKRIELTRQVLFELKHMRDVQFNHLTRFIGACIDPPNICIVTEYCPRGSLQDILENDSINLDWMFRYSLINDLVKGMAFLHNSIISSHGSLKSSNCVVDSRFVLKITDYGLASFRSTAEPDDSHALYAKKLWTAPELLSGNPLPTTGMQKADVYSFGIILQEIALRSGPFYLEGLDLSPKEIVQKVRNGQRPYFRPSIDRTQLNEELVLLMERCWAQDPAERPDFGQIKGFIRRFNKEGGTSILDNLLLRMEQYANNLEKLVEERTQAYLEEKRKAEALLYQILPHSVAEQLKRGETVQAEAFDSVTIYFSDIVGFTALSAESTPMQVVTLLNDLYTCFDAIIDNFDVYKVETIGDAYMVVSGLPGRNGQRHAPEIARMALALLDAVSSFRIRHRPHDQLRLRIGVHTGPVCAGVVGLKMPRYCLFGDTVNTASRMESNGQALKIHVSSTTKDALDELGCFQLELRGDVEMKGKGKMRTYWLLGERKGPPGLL
T1 sequence (P35557 whole entry, looked up): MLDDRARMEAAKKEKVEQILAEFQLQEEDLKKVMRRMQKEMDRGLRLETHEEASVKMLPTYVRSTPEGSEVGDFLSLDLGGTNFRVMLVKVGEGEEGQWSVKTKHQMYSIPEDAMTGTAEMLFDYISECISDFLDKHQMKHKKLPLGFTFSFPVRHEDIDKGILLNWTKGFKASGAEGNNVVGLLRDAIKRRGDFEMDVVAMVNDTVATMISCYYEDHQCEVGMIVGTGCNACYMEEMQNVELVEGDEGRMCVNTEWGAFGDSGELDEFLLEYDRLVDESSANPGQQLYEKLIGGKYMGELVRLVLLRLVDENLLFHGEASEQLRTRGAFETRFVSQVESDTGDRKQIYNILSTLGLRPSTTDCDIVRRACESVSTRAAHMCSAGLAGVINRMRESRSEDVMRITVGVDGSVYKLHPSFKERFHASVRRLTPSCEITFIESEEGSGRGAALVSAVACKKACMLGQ
T1 sequence (Q14397 whole entry, looked up): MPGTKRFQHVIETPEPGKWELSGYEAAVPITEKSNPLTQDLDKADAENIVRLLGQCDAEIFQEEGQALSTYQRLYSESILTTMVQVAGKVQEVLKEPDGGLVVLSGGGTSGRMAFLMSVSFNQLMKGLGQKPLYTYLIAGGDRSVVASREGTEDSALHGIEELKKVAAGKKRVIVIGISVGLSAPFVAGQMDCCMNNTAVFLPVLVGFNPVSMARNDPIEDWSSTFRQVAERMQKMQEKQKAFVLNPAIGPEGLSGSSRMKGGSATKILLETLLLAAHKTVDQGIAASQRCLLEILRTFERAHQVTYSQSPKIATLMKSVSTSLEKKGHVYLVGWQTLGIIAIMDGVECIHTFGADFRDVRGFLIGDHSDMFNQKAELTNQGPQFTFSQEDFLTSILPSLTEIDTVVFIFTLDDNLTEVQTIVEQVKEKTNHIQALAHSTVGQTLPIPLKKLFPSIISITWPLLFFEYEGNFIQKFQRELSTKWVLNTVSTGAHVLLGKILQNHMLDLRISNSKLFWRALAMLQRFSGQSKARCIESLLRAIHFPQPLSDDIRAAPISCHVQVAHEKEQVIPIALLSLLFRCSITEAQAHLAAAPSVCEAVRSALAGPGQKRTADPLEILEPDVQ

`CC(O)C(O)[C@H]1CNc2nc(N)[nH]c(=O)c2N1` (stereo partly drawn): the Potency result in test [1], in test [2], in test [3], in test [4], in [5] and in test [6] was “inactive” each time. Besides, the Potency result in test [7] was “inactive”.

As for `O=c1ccn([C@@H]2O[C@H](COP(=O)(O)OP(=O)(O)O)[C@@H](O)[C@H]2O)c(=O)[nH]1`, the Potency entry in [1], in test [2], in [3], in test [4], in test [5] and in [6] was “inactive” throughout. Moreover, in test [7], the Potency entry is “inactive”. The max response in test [8] was 17.2% (inactive).

On to `N=S(=O)(O)Cc1noc2ccccc12`, for which the Potency result in test [1], in [2], in [3], in test [4], in test [5] and in [6] was “inactive” each time. Moreover, the Potency result in test [7] is “inactive”. Further, the max response in test [8] was 7.99% (inactive).

On to `CC(N)(Cc1ccc(O)c(O)c1)C(=O)O` (stereo not drawn), for which the Potency entry in test [9], in test [1], in test [2], in test [3], in test [4] and in test [5] was “inactive” in each case. Also, the Potency entry in test [6] and in [7] was “inactive” each time. In test [8], the max response is 8.06% (inactive).

Consider `NCC(O)C1CCCCCCC1` (stereo not drawn), for which the Potency result in test [1], in test [2], in test [3], in test [4], in [5] and in test [6] was “inactive” throughout. Moreover, in test [7], the Potency result was “inactive”. Further, in test [8], the max response was 18.9% (inactive).

Consider `Cc1cccc(C)c1OCC(N)C(C)C` (stereo not drawn), for which the Potency result in test [9], in test [1], in test [2], in test [3], in test [4] and in [5] was “inactive” throughout. Also, the Potency entry in test [6] and in test [7] was “inactive” each time. Moreover, the remaining parasite growth % (stronger effect = lower value) in test [10] was -0.502%. Besides, the activity, percent of control in test [11] was -0.0581%. For the same compound, the remaining proliferation (% of control), lower = more inhibition in [12] was -0.0097%.

For the compound `C#CCn1c(=O)c2c(ncn2C)n(C)c1=O`, the Potency result in [9], in [1], in test [2], in [3], in test [4] and in test [5] was “inactive” in each case. Besides, the Potency entry in test [6] and in [7] was “inactive” throughout. In [8], the max response is 7.96% (inactive).

Consider `O=C1OC(=O)C2C3CCC(O3)C12` (stereo not drawn), for which the Potency result in test [9], in test [1], in test [2], in test [3], in test [4] and in test [5] was “inactive” each time. The Potency entry in test [6] and in test [7] was “inactive” throughout. In test [8], the max response is 26.3% (inactive).

For the compound `NC(C(=O)N[C@@H]1C(=O)N2C(C(=O)O)=C(Cl)CS[C@H]12)c1ccccc1` (stereo partly drawn), the Potency result in test [1], in test [2], in test [3], in [4], in [5] and in [6] was “inactive” in each case. Besides, the Potency entry in test [7] is “inactive”.

Turning to `CCCc1c(-c2ccc(O)cc2)nn(-c2ccc(O)cc2)c1-c1ccc(O)cc1`, the Potency entry in test [9], in [1], in [2], in test [3], in test [4] and in [5] was “inactive” in each case. The Potency entry in [6] and in test [7] was “inactive” in each case. The max response in test [8] was 23.6% (inactive); in test [13], -10.3% (inactive). The Potency in [14] is 70.8 µM (active).

Take `C=CCn1c(=O)c2c(nc(-c3ccc(S(=O)(=O)O)cc3)n2C)n(C)c1=O`: the Potency entry in test [1], in test [2], in test [3], in [4], in test [5] and in [6] was “inactive” each time. The Potency result in test [7] is “inactive”. The max response in test [8] was 2.53% (inactive).

Take `CCCCCCCCCCCCCCSCC(=O)O`: the Potency result in [9], in test [1], in test [14], in test [2], in [3] and in test [4] was “inactive” in each case. Also, the Potency entry in [5], in test [6] and in test [7] was “inactive” each time. The max response in [8] was 30.8% (inactive); in [13], -15% (inactive).

On to `CCCCCCCCCC(=O)NC(CN1CCOCC1)[C@H](O)c1ccccc1` (stereo partly drawn), for which the Potency result in test [9], in test [1], in [2], in [3], in [4] and in test [5] was “inactive” in each case. Besides, the Potency entry in test [6] and in test [7] was “inactive” each time. In addition, the Potency in test [8] is 3.55 µM (active).

With `NC(=O)c1ccccc1`, the Potency entry in [9], in test [1], in test [14], in test [2], in test [3] and in test [4] was “inactive” in each case. Further, the Potency result in test [5], in test [6] and in test [7] was “inactive” each time. In addition, the figures for the max response in [8] and in test [13] were -3.76% (inactive) and -1.67% (inactive), respectively.

For the compound `O=c1[nH]c2ccccc2c2ccccc12`, the Potency result in test [9], in test [1], in test [2], in [3], in test [4] and in test [5] was “inactive” each time. Further, the Potency result in test [7] is “inactive”. Besides, the max response in test [8] was 36% (inactive).

Turning to `CC1C(=O)N(C)C(=O)c2nc[nH]c21` (stereo not drawn), the Potency result in test [9], in test [1], in test [2], in test [3], in [4] and in [5] was “inactive” in each case. In addition, the Potency entry in test [7] is “inactive”. For the same compound, the max response in [8] was 38.8% (inactive).

As to `O=c1[nH]c2cc(Cl)ccc2c(O)c1-c1ccc(Oc2ccccc2)cc1`, the Potency entry in test [9], in [1], in test [2], in test [3], in [4] and in test [5] was “inactive” in each case. Also, the Potency result in test [6] was “inactive”. In addition, in [8], the max response is 17.9% (inactive).

For `CC#CCOC(=O)c1c(C)nc2sc3c(c2c1N)CCC(O)C3` (stereo not drawn), the max response in test [8] is -7.3% (inactive). Besides, the Potency result in test [2], in test [3], in test [4], in test [5], in [6] and in test [7] was “inactive” each time.

Take `Nc1ccc(N2C(=O)c3ccccc3C2=O)c(Cl)c1`: the Potency entry in test [9], in test [1], in test [2], in test [3], in [4] and in test [5] was “inactive” each time. Besides, the Potency entry in test [6] was “inactive”. Besides, the max response in test [8] is 6.35% (inactive).

For `N[C@@H](Cc1ccc(O)c(I)c1)C(=O)O`, the Potency result in test [9], in test [1], in test [2], in test [3], in test [4] and in [5] was “inactive” each time. Also, the Potency result in [6] is “inactive”. In addition, the max response in test [8] is 31.3% (inactive).
